# Reference: the OligoGym collection
# Assays:
# Test in all cases: pooled miR-30 sensor sort-seq; sequence = guide strand
# Conditions in all cases: shRNA
# PTPN7 = molecular target: PTPN7
# PTGFRN = molecular target: PTGFRN
# PTGFR = molecular target: PTGFR
# PTH2R = molecular target: PTH2R
# PYROXD1 = molecular target: PYROXD1
# RAB11A = molecular target: RAB11A
# RAD9A = molecular target: RAD9A
# RASGEF1A = molecular target: RASGEF1A
# RASGEF1C = molecular target: RASGEF1C
# RASGRP2 = molecular target: RASGRP2
# RANGAP1 = molecular target: RANGAP1
# RBMY1E = molecular target: RBMY1E
# RCSD1 = molecular target: RCSD1
# RBP1 = molecular target: RBP1
# RDH8 = molecular target: RDH8
# RDH5 = molecular target: RDH5
# RET = molecular target: RET
# RGS9 = molecular target: RGS9
# RNPC3 = molecular target: RNPC3
# RPS6KA5 = molecular target: RPS6KA5
# RTTN = molecular target: RTTN
# RYR2 = molecular target: RYR2
# SASH1 = molecular target: SASH1
# SCGB1D4 = molecular target: SCGB1D4
# SEZ6L = molecular target: SEZ6L
# SH3YL1 = molecular target: SH3YL1
# SLC20A1 = molecular target: SLC20A1
# SLC22A7 = molecular target: SLC22A7
# SLC25A25 = molecular target: SLC25A25
# SLC50A1 = molecular target: SLC50A1
# SLC7A11 = molecular target: SLC7A11
# SLC9A5 = molecular target: SLC9A5
sequence,measurement,setting,value
TTCTCCTCGGGCTTTCAGCTGT,sensor-assay potency score (higher = more potent),PTPN7,-0.819
TTTGTCTGTCATAAATGCCAGC,sensor-assay potency score (higher = more potent),PTPN7,-0.867
TTTTCTTGGATTTCCTGCCAGT,sensor-assay potency score (higher = more potent),PTGFRN,-0.278
TTTTATAGTCTCGATGTCCAAG,sensor-assay potency score (higher = more potent),PTGFR,-0.668
TTTGACAAATTTCAAAACCTGA,sensor-assay potency score (higher = more potent),PTGFR,-0.803
TAAACTACTCCATTGACACTTG,sensor-assay potency score (higher = more potent),PTH2R,-0.214
TGCACAACAATGAAACACCAAG,sensor-assay potency score (higher = more potent),PTGFR,-1.45
TAGTGGACACATTTCTCCTTGC,sensor-assay potency score (higher = more potent),PTPN7,-0.219
TATATTGTGATTTGTCCACAGA,sensor-assay potency score (higher = more potent),PTH2R,-0.718
TAGATTTGCTTCTAGCTTCCTT,sensor-assay potency score (higher = more potent),PYROXD1,0.523
TAGAGTCTCCTGAACTCGCTGC,sensor-assay potency score (higher = more potent),PYROXD1,0.751
TTTCAATGAATGACAAACCATT,sensor-assay potency score (higher = more potent),RAB11A,-1.27
TCACATCTAAGACACTGCCTGG,sensor-assay potency score (higher = more potent),RAD9A,-0.534
ATGAAGAACTCCAACATGCGGG,sensor-assay potency score (higher = more potent),RASGEF1A,-0.48
TTTTTCTGTTTGGTTCTCTGGG,sensor-assay potency score (higher = more potent),RASGEF1C,0.0788
TTTCTCGGGGTAGTAGTCGGCT,sensor-assay potency score (higher = more potent),RASGEF1C,-0.879
TTCTTGGTCTAGCAGAGCCTTC,sensor-assay potency score (higher = more potent),RASGRP2,-1.75
ATGAAGAACTCAATCACCTGGG,sensor-assay potency score (higher = more potent),RASGEF1C,0.211
TACTGATCCAGAGACACCGTGA,sensor-assay potency score (higher = more potent),RASGRP2,0.0565
TAGCAGAGCCTTCAGCTCCTTG,sensor-assay potency score (higher = more potent),RASGRP2,-0.951
TTGCAGAAGTTGCTGGACGGGT,sensor-assay potency score (higher = more potent),RASGEF1A,-0.613
TTTTCTGTTTGGTTCTCTGGGC,sensor-assay potency score (higher = more potent),RASGEF1C,-0.505
TTGGTAGATGTGGAGCAGCTTG,sensor-assay potency score (higher = more potent),RASGRP2,-1.27
AATCTTCTTGTCCTTCTCGAAA,sensor-assay potency score (higher = more potent),RASGEF1A,-1.91
TTGGAGTTGAAGGACGAGGAGT,sensor-assay potency score (higher = more potent),RANGAP1,-0.814
AAGGTGAAGATGTACGTCCTAT,sensor-assay potency score (higher = more potent),RASGEF1A,0.212
TTAGAGCTTTCCATCTTTCTTT,sensor-assay potency score (higher = more potent),RASGEF1C,-0.12
TAGTCCTGAAACAGGATCTTGC,sensor-assay potency score (higher = more potent),RASGRP2,-0.808
TCACATCTTTAGCATCTTCTGC,sensor-assay potency score (higher = more potent),RANGAP1,-0.932
TGTTTCTTCTTCACCACCCGGC,sensor-assay potency score (higher = more potent),RASGEF1A,0.377
TAGCACAGCCTGTTGAACCATT,sensor-assay potency score (higher = more potent),RASGEF1C,-1.09
TTGACCTTGTCTTCACTCTTGA,sensor-assay potency score (higher = more potent),RANGAP1,0.405
TTGTTGGTAGATGTGGAGCAGC,sensor-assay potency score (higher = more potent),RASGRP2,-1.12
TGAACCATTTCACATAAGCCTC,sensor-assay potency score (higher = more potent),RASGEF1C,-1.38
TTCACTCTTGAGCAGACCCATG,sensor-assay potency score (higher = more potent),RANGAP1,-1.41
TGAATCTTCTTGTCCTTCTCGA,sensor-assay potency score (higher = more potent),RASGEF1A,0.828
TTCCACGTGGGTCAGCTGCTGG,sensor-assay potency score (higher = more potent),RASGEF1C,-1.01
TTTTTCCATGTGGTTCTCGGGA,sensor-assay potency score (higher = more potent),RASGEF1A,-0.794
TAGGAAACCATCTCCTCCCTGC,sensor-assay potency score (higher = more potent),RASGRP2,0.463
TGTAGTTGCAGAAATTCCCCGT,sensor-assay potency score (higher = more potent),RASGEF1C,0.202
TTGAACACAGATGACACCTTTA,sensor-assay potency score (higher = more potent),RANGAP1,-0.0745
TAATCACATCTTTAGCATCTTC,sensor-assay potency score (higher = more potent),RANGAP1,-0.22
TTCTTGTCCTTCTCGAAAGGAC,sensor-assay potency score (higher = more potent),RASGEF1A,-0.791
TTTCCGGTGACATTCGGTCAGA,sensor-assay potency score (higher = more potent),RANGAP1,-1.19
TTCAACTCCGACTTCTTCTCTA,sensor-assay potency score (higher = more potent),RANGAP1,0.789
TTCAGGAGCTGCACGATCTTGG,sensor-assay potency score (higher = more potent),RASGEF1A,-0.661
TTTCACATAAGCCTCCAGGTTG,sensor-assay potency score (higher = more potent),RASGEF1C,-0.649
TTAGGCTGCTGTGCCGTCGGTT,sensor-assay potency score (higher = more potent),RASGRP2,-0.65
ATGACAATCTTCTCTCGGCTGC,sensor-assay potency score (higher = more potent),RASGEF1C,-0.296
AAACTTGGCTGTCTTGACCTTG,sensor-assay potency score (higher = more potent),RASGEF1A,-0.781
TCTCACTTTCGTAAGAAGCCAA,sensor-assay potency score (higher = more potent),RASGEF1C,-0.537
TGAAGAACTCCAACATGCGGGT,sensor-assay potency score (higher = more potent),RASGEF1A,-0.41
TAGGTCTTGGTCAGGTCCCCTC,sensor-assay potency score (higher = more potent),RASGEF1A,-1
TAACTTGAGCTACCACATGCTT,sensor-assay potency score (higher = more potent),RBMY1E,-1.09
AACTTGAGCTACCACATGCTTC,sensor-assay potency score (higher = more potent),RBMY1E,-1.03
TAGCCTTTTCCATCTCTGCTTC,sensor-assay potency score (higher = more potent),RCSD1,-0.0691
TTGCTTGCAGACCACACCTTCC,sensor-assay potency score (higher = more potent),RBP1,-0.849
TTGGTGTCAAAGACATTCTGCA,sensor-assay potency score (higher = more potent),RDH8,0.0313
TAACTGATATTTGAGAACCGTA,sensor-assay potency score (higher = more potent),RCSD1,-1.05
TTGAAAAGTTGTCTCTAGGGTT,sensor-assay potency score (higher = more potent),RCSD1,-0.0262
AAGTCCATGATGTAGTTCCTAA,sensor-assay potency score (higher = more potent),RBP1,-0.968
TTGAGAACCGTAAACACTTTAG,sensor-assay potency score (higher = more potent),RCSD1,-0.662
TTTCTCGGGAACTTCGACGATT,sensor-assay potency score (higher = more potent),RBMY1E,-0.472
TTAACGTGCATCTCCACCCACT,sensor-assay potency score (higher = more potent),RDH5,-0.757
ATGAGCTACATCCCGCCTCAGG,sensor-assay potency score (higher = more potent),RDH5,-1.65
TTTGAGAACCGTAAACACTTTA,sensor-assay potency score (higher = more potent),RCSD1,-0.421
AAAATGAGCTACATCCCGCCTC,sensor-assay potency score (higher = more potent),RDH5,-0.19
TATCTCTTCTAGTCCAGTGTTT,sensor-assay potency score (higher = more potent),RCSD1,-0.522
TTGAGCTACCACATGCTTCACG,sensor-assay potency score (higher = more potent),RBMY1E,-0.607
TAGAACATTAAAAAGGAACTTT,sensor-assay potency score (higher = more potent),RCSD1,0.0564
TTCCACTCTCATCTCTAGGTGC,sensor-assay potency score (higher = more potent),RBP1,-0.438
TTGACCAACATCTTCCAGTACC,sensor-assay potency score (higher = more potent),RBP1,-0.856
TAGGTCCGGGTCACAGATCAGG,sensor-assay potency score (higher = more potent),RDH5,-1.62
TTTGATACAATTTAGGGTCTTC,sensor-assay potency score (higher = more potent),RCSD1,0.305
TTCTGCACACACTGGAGCTTGT,sensor-assay potency score (higher = more potent),RBP1,-0.8
TTTCAGGTACTTGGTGAGGAAG,sensor-assay potency score (higher = more potent),RDH5,-1.78
TTGTCATGCACTTGCGGTCATC,sensor-assay potency score (higher = more potent),RBP1,-1.49
TCGGAAGCCTCTCTGGTCCAGC,sensor-assay potency score (higher = more potent),RDH5,-1.15
TTCCACCATAGGACATCCGAGG,sensor-assay potency score (higher = more potent),RBMY1E,-1.61
TACAACTGTTGCTGCTACCTGC,sensor-assay potency score (higher = more potent),RCSD1,0.0449
TTGTTGTTGAACCAAGTCCATC,sensor-assay potency score (higher = more potent),RCSD1,-1.65
TCAGTGATATCCAACAGGGTGG,sensor-assay potency score (higher = more potent),RDH5,-0.32
TTCCTTAACGTGCATCTCCACC,sensor-assay potency score (higher = more potent),RDH5,-0.947
TACTCCTCGAAATTCTCGTTGA,sensor-assay potency score (higher = more potent),RBP1,-0.0394
ACTGTTGTCATGCACTTGCGGT,sensor-assay potency score (higher = more potent),RBP1,-1.01
ATTCTCGTTGACCAACATCTTC,sensor-assay potency score (higher = more potent),RBP1,-0.954
TGTGTTCACATTCAGCACCCGC,sensor-assay potency score (higher = more potent),RDH5,-1.07
TCGTTGACCAACATCTTCCAGT,sensor-assay potency score (higher = more potent),RBP1,-0.239
TTTCTCCAGACTCTCCAGGTTG,sensor-assay potency score (higher = more potent),RDH5,-1.05
ATCAGTGATATCCAACAGGGTG,sensor-assay potency score (higher = more potent),RDH5,-0.912
TTAAAAAGGAACTTTACCCAAG,sensor-assay potency score (higher = more potent),RCSD1,-0.456
TGCATTTTCAGGTACTTGGTGA,sensor-assay potency score (higher = more potent),RDH5,0.187
TTCCTTAGCACCGTTCTGCTGA,sensor-assay potency score (higher = more potent),RCSD1,0.0396
TTCTCGTTGACCAACATCTTCC,sensor-assay potency score (higher = more potent),RBP1,-0.467
TTCCTAAAAGTGCTCAGCGTGC,sensor-assay potency score (higher = more potent),RBP1,-1.04
TAAACATCTCGGGACAAGCCGA,sensor-assay potency score (higher = more potent),RET,-0.999
TTGGGTCTCCACAACATCGCAG,sensor-assay potency score (higher = more potent),RET,-0.15
TTTACCTTGACTTCATTCGGAT,sensor-assay potency score (higher = more potent),RGS9,0.0975
TTGAGAATGAGATTCTTGGGGT,sensor-assay potency score (higher = more potent),RGS9,0.816
TTTGCTAGGATTGTGCTGGAAG,sensor-assay potency score (higher = more potent),RNPC3,-0.549
TTCTTCATGATTTCCACCGCGC,sensor-assay potency score (higher = more potent),RPS6KA5,0.302
TATCATCTGTTTCTTCTCGTGC,sensor-assay potency score (higher = more potent),RTTN,0.159
TTCAAATCAAACATACACCGTC,sensor-assay potency score (higher = more potent),RTTN,0.646
TTCACTTGAACTTCTCGTGGGG,sensor-assay potency score (higher = more potent),RYR2,0.903
TAAATCACTGTTTCCATCCAGA,sensor-assay potency score (higher = more potent),RYR2,0.11
TAACCTCTTAAACTTCACCGAC,sensor-assay potency score (higher = more potent),SASH1,-0.612
TCTTAAAAGATATCTGATCGGT,sensor-assay potency score (higher = more potent),SCGB1D4,-0.48
TTGTCATGCAGCAACAGCCTCT,sensor-assay potency score (higher = more potent),SEZ6L,-0.492
TTATAGGTCGGGTCGGATGTAG,sensor-assay potency score (higher = more potent),SEZ6L,-0.637
TAACTGTGATTCTGTCTCCAGC,sensor-assay potency score (higher = more potent),SH3YL1,-0.946
TAGGCAACTGCACTGCACCATT,sensor-assay potency score (higher = more potent),SLC20A1,-0.846
TAACAGTCAATAAACTGCTTGC,sensor-assay potency score (higher = more potent),SLC20A1,0.0584
TCGGAGGACACTAGCAGTCTAG,sensor-assay potency score (higher = more potent),SLC22A7,-0.985
TCTGAGTGGTCGTACTCCCAGC,sensor-assay potency score (higher = more potent),SLC22A7,-1.03
TTCTTTTTGTCCAAACTCTTAA,sensor-assay potency score (higher = more potent),SLC25A25,-1.04
TAAATGACAACTTCTAACGTCC,sensor-assay potency score (higher = more potent),SLC25A25,0.0926
TAGTTTGAATCACCTTAGCCAA,sensor-assay potency score (higher = more potent),SLC50A1,-1.16
TTCAGTAACAAAGTTGAGGTAA,sensor-assay potency score (higher = more potent),SLC7A11,0.0391
TTCTTCAGTAACAAAGTTGAGG,sensor-assay potency score (higher = more potent),SLC7A11,-0.835
TCTGTCTCTGAACTGTCGCTCT,sensor-assay potency score (higher = more potent),SLC9A5,0.00832
